Several values for one entry are separate records, joined by “and”; a condition that tells them apart may be missing. Identical values can stand only once. Screen size: about 330,000 compounds; about 4,400 (1.3%) were called active. The sample holds actives, similar compounds and a random draw of the others, so the mix is not that of the screen.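 The calls were made as follows: active = growth inhibition of the mutant yeast at or above 50%; inactive = the rest.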
Test: growth inhibition of tim23-1 ts yeast – luminescence, uHTS, primary screen (AID 463212);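 also: temperature-sensitive mutant grown at 25 °C; plate controls were DMSO-treated mutant yeast for no effect and medium wells lacking yeast for full effect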
Settings: S. cerevisiae tim23-1 growth, BacTiter-Glo luminescence, 24 h; at 20 µM; hits give high values

Compound	inhibition
CC(CC(=O)N1CCN(S(=O)(=O)c2ccccc2)CC1)n1cncn1 (stereo not drawn)	7.53% (inactive)
O=C(Nc1ccccc1N1CCOCC1)c1ccncc1	-8.11% (inactive)
O=C(Nc1cccc(F)c1)NC1CCCc2ccccc21 (stereo not drawn)	19.8% (inactive)
Cc1c(CN2CCC(n3nccc3NC(=O)CCc3ccccc3)CC2)cnn1C	3.04% (inactive)
CCC(C)(C)n1nnnc1CN1CCN(c2nc3ccc(C)cc3cc2C#N)CC1	40.5% (inactive)
CNC(=O)COc1ccc(S(=O)(=O)Nc2ccccc2)cc1	8.77% (inactive)
CC1CCCN(CCCNC(=O)CN2C(=O)COc3ccc(S(=O)(=O)N4CCOCC4)cc32)C1 (stereo not drawn)	-34.2% (inactive)
Cc1ccccc1CSc1nnc(Cn2c(=O)sc3ccccc32)n1C	18.7% (inactive)
Cc1occc1C(=O)N/N=C/c1ccc(-c2cccc([N+](=O)[O-])c2)o1	26% (inactive)
CC(=O)Oc1ccc2c(c1)C(=O)c1ccccc1C2=O	50.2% (active)
CC[N+](C)(CC)CCC[n+]1c(-c2ccccc2)c2cc(N)ccc2c2ccc(N)cc21	-96.2% (inactive)
CCN(CC)c1ccc(NC(=O)C2CCC(CNc3c(N4CCCC4)c(=O)c3=O)CC2)c(C)c1 (stereo not drawn)	2.65% (inactive)
Clc1ccc(Nc2nc(-c3cccs3)cs2)nc1	70.7% (active)
Cc1ccc(OCCCCN2CCCCC2)c(Br)c1	16.7% (inactive)
CCOc1cc(NC(=O)Nc2ccccc2)c(OCC)cc1NC(=O)CC	7.41% (inactive)
Oc1c(CN2CCN(c3ccc(F)cc3)CC2)cc(Cl)c2cccnc12	54.1% (active)
CN(CC(=O)Nc1ccc(F)cc1)C(=O)c1ccc(-c2ccc(Cl)cc2)o1	36.9% (inactive)
CC(=O)O[C@H]1c2ccccc2-c2ccccc2[C@@H]1OC(C)=O	21.8% (inactive)
O=C(c1cc(-c2ccc(O)cc2)on1)N1CCOCC1	12.7% (inactive)
Cn1cccc1C(=O)OCC(=O)c1ccc(Br)s1	15.9% (inactive)
O=C(NCc1ccc2c(c1)OCO2)c1sccc1Br	11% (inactive)
COc1ccccc1CN1CC(C(=O)NCCc2cn[nH]c2)CCC1=O (stereo not drawn)	11.8% (inactive)
O=Cc1cn(-c2ccccc2)nc1-c1ccccn1	58.8% (active)
CCOc1cc(-c2nc3cc(C)ccn3c2NCC2CCCO2)ccc1O (stereo not drawn)	18.9% (inactive)
CC(C)(C)c1ccc(CN2C(=O)c3ccccc3S2(=O)=O)cc1	22.3% (inactive)

Compound	inhibition
Cc1ccc(NC(=O)CSc2cccc3cccnc23)c(C)c1	19.5% (inactive)
COc1ccc2c(c1)C(=C(C#N)C#N)C(=O)N2CCc1ccccc1	70.8% (active)
Cc1nn(-c2ccccc2)c(Cl)c1/C=C/C(=O)c1ccc(O)cc1	50.6% (active)
COc1cc(OC)cc(-c2cc3nc(C4CCN(C(=O)OC(C)(C)C)CC4)cc(=O)n3[nH]2)c1	7.61% (inactive)
CC(C)(C)Nc1nc(-c2ccccn2)nc2ccccc12	-51.4% (inactive)
C=CCn1c(P(C)(=O)O)nc2ccccc21	5.79% (inactive) and -9.61% (inactive)
CCN(CC)S(=O)(=O)c1ccc(CNC(=O)CN2C(=O)NC3(CCc4ccccc43)C2=O)cc1 (stereo not drawn)	9.27% (inactive)
FC(F)(F)c1cccc(Nc2ncnc3ccccc23)c1	94% (active)
O=C(NCc1ccccc1)c1onc(CSc2nc3ccccc3[nH]2)c1C(=O)NCc1ccccc1	6.16% (inactive)
Clc1ccc(Nc2ccc3ccccc3n2)cc1	84.8% (active)
CN(C)/C=C(/C(=O)c1ccccc1Cl)S(C)(=O)=O	8.01% (inactive)
[O-][n+]1c2c(nn1-c1ccc(Cl)c(Cl)c1)-c1nonc1CC2	4.72% (inactive)
Cc1cc2c(cc1C)N(C(=O)CN1C(=O)c3ccccc3C1=O)C(C)(C)c1ssc(=S)c1-2	30.3% (inactive)
NC(=S)c1ccc(C(N)=S)o1	-0.65% (inactive)
O=C(c1ccccc1)c1cccn1CC(=O)N1CCN(c2ccc(F)cc2)CC1	17.4% (inactive)
Cc1ccc(S(=O)(=O)NC(C)C(=O)NCc2ccc(Cl)cc2)cc1 (stereo not drawn)	-2.23% (inactive)
CC(=O)n1c(C=Nc2ccccc2)c(O)c2ccccc21	10.8% (inactive)
CCC(C)c1ccc(NC(=O)COC(=O)C2CCCC2)cc1 (stereo not drawn)	56.9% (active)
CCc1nnc(NS(=O)(=O)c2ccc(NC(=S)NC(=O)/C=C/c3cccs3)cc2)s1	96.1% (active)
CCCCOc1ccc(CON(C(C)=O)C(C)=O)cc1Cl	27% (inactive)
CC(=O)Nc1ccc(Nc2cc(C)nc(Nc3ccc(NC(C)=O)cc3)n2)cc1	8.84% (inactive)
C/C(=N\N(C)C)c1ccc(OCCOc2ccc([N+](=O)[O-])cc2)cc1	20.4% (inactive)
Cc1ccccc1Nc1nc(-c2cccnc2)cs1	33.4% (inactive)
Cc1c(NC(=O)c2cc(-c3ccc(Cl)s3)nc3ccccc23)c(=O)n(-c2ccccc2)n1C	25.7% (inactive)
Cc1ccc(-c2cccc([C@H]3[C@@H]4C=CC[C@@H](C)[C@@H]4C(=O)N3Cc3ccccc3)c2)cc1	36.6% (inactive)

Compound	inhibition
O=C(/C=C/c1cccc(C(F)(F)F)c1)N1CCN(c2ccccn2)CC1	37.6% (inactive)
Cc1ccc(N=Cc2c(O)n(-c3nccs3)c(=O)c3ccccc23)c(C)c1	-3.15% (inactive)
COC(=O)CNC(=O)c1cc(-c2ccncc2)nc2ccccc12	10.9% (inactive)
COC(=O)c1ccc(/C=C2/C(=O)Oc3ccccc32)cc1	34.3% (inactive)
O=C(O)C#Cc1cccc2ccccc12	7.2% (inactive)
CCC(C)OC(=O)C(C)Oc1ccc(-c2ccccc2)cc1 (stereo not drawn)	3.46% (inactive)
Cc1ccccc1N1C(=O)C(Oc2ccc(Cl)cc2)C1CNCC1CCCO1 (stereo not drawn)	32.6% (inactive)
CCCCC(NC(=O)c1cccc(Br)c1)C(=O)O (stereo not drawn)	4.77% (inactive)
Cc1cccc(N(C)C(=O)c2cc(S(=O)(=O)N3CCCCC3)c[nH]2)c1	23.4% (inactive)
COc1ccc(-c2cc(C3CCN(c4ncccc4[N+](=O)[O-])CC3)[nH]n2)cc1	57.6% (active)
CCC1=NN(C(=O)Cc2ccc([N+](=O)[O-])cc2)C(O)(c2ccc(Br)cc2)C1 (stereo not drawn)	50% (active)
COC(C[C@H](O)CC(=O)[C@@H](C)OCc1ccccc1)OC	8.93% (inactive)
CC[C@]1(C(=O)OC)[C@H]2C(=O)N(Cc3ccccc3)C(=O)[C@H]2[C@H]2CN=C(SCc3ccc(Cl)cc3)N21	53.5% (active)
CC(C)=C1SC(N2CCN(c3cccc(C)c3)CC2)=NC1=O	14.1% (inactive)
Clc1ncn(CCOc2ccccc2)c1Cl	-4.79% (inactive)
C/C(=N\NC(=S)NCc1ccccc1)c1ccc(Cl)cc1	56% (active)
O=C(COC(=O)c1ccc(Cl)nc1)NCc1ccc2c(c1)OCO2	6.05% (inactive)
CCCCOc1ccc(C(=O)NCC(=O)OCC(=O)c2c(N)n(C)c(=O)n(C)c2=O)cc1	7.23% (inactive)
O=C(CN1CCN(c2ccc(F)cc2)CC1)Nc1ccccc1	7.47% (inactive)
Cc1ccc(CS(=O)(=O)c2ncc(Cl)c(C(=O)Nc3nnc(C)s3)n2)cc1	18.2% (inactive)
CCOC(=O)C1CSC(CC(=O)Nc2ccc(OCC)cc2)C(=O)N1 (stereo not drawn)	4.52% (inactive)
Cc1cc(C(=O)OC(C)C(=O)NC2CCCCC2C)c(C)o1 (stereo not drawn)	-5.23% (inactive)
COc1cccc(-c2sc3ccc(OC)cc3c2-c2ccc(OCCN3CCCCC3)cc2)c1	58.8% (active)
Cc1cccc(NC(=S)Nc2ccc(Cl)c(Cl)c2)c1	60.8% (active)
COc1ccc(-c2nc3cc(C)ccn3c2NC2CCCCC2)cc1SC1CCCCC1	52.3% (active)

Compound	inhibition
COCCOC(=O)C1=C(C)N=c2s/c(=C\c3cccs3)c(=O)n2C1c1cccs1 (stereo not drawn)	-11.4% (inactive)
O=C(NC1CCCCC1)c1ccc(-c2ccc(Cl)cc2)o1	45.4% (inactive)
N/C(=N\OC(=O)CCc1ccccc1)c1cccnc1	18.1% (inactive)
CC(C)(C)C(=O)/C(C#N)=C/c1ccc(O)cc1	24% (inactive)
Nc1nc(SCC(=O)Nc2ccc(Cl)cc2C(F)(F)F)n[nH]1	3.1% (inactive)
CCNC(=O)c1cnn(-c2ccccc2)c1-c1ccccc1	0.114% (inactive)
CCn1c2ccccc2c2cc(NC(=S)N3CCOCC3)ccc21	51.8% (active)
CCCc1cc(=O)[nH]c(SCC(=O)OCc2ccccc2)n1	6.03% (inactive)
COc1ccc(N(CC(=O)NC2CCCCC2)S(=O)(=O)c2c(C)[nH]c(=O)[nH]c2=O)cc1	6.85% (inactive)
O=[N+]([O-])c1ccc2oc(-c3cccc(O)c3)nc2c1	29.8% (inactive)
O=C1NC(Cc2ccc(O)cc2)c2nc3ccc(Cl)cc3c(=O)n2-c2ccccc21 (stereo not drawn)	15% (inactive)
O=C(NCC(O)c1ccc([N+](=O)[O-])cc1)C1CCCCC1 (stereo not drawn)	-0.943% (inactive)
CCCC(=O)N1CCN(c2nnc(-c3ccc(C)cc3)c3ccccc23)CC1	50.5% (active)
CCc1ccc2c(c1)C1(NN=C(c3ccccc3)S1)C(=O)N2 (stereo not drawn)	52.6% (active)
CCCCNC(=O)CCn1c(=O)c2ccccc2n(Cc2cc(C)ccc2C)c1=O	-7.13% (inactive)
Nc1cc(OC(=O)c2ccccc2Br)nn1S(=O)(=O)c1ccccc1	37.3% (inactive)
CCOc1ccc(NC(=O)CCC(=O)n2nc(C)cc2C)cc1	14.6% (inactive)
Cc1c(C(=O)N2CCCc3ccccc32)oc2ccccc12	23.8% (inactive)
CCOc1ccc(OCC(=O)Nc2c3c(nn2C(C)(C)C)CS(=O)(=O)C3)cc1	11.1% (inactive)
CC(=O)c1c(C)[nH]c(C(=O)CN2C(=O)NC(C)(C)C2=O)c1C	-12.9% (inactive)
CC(=O)C1=C(C)NC(C)=C(C(C)=O)C1c1cn(-c2ccccc2)nc1-c1cccs1	29.1% (inactive)
Cc1c([N+](=O)[O-])c(N)nn1C	-8.73% (inactive)
COc1ccc(S(=O)(=O)N2CCN(C(C)C(=O)Nc3ccc(C(C)C)cc3)CC2)cc1 (stereo not drawn)	50.6% (active)
